According to PubChem BioAssay AID1650 (Southern Research Specialized Biocontainment Screening …, 2009):
Potency and affinity values are given separately. Active and inactive are the calls of the source. No rule for the calls is given here.

Assay: mammalian cell viability reduction – secondary assay, cytotoxicity control for West Nile virus antiviral project, dose response (AID 1650)
Conditions: Mammalian host cell viability, cytotoxicity counter-screen; series mostly up to 20 µM; viability: at the top concentration

| Compound | viability |
| --- | --- |
| c1ccc2c(c1)Sc1ccccc1N2CC1CN2CCC1CC2 (centres undefined) | 87% [at 10 µM] (inactive) |
| CN(C)CCN(CC1CCCN(Cc2ccccc2F)C1)C(=O)Cc1ccc(F)c(F)c1 (centres undefined) | 89.5% (inactive) |
| CC(C)c1oc(=O)cc2c1[C@@H](O)[C@H]1OC(=O)[C@@]3(C)CC[C@@H](O)[C@@]2(C)C13 (some centres undefined) | 86.6% [at 10 µM] (inactive) |
| Cc1ccc2c(c1)[C@@H]1CN(C)CC[C@@H]1N2C(=O)Nc1cccc(C(F)(F)F)c1 | 81.5% [at 10 µM] (inactive) |
| O=c1c2ccccc2nc(/C=C/c2ccccc2O)n1-c1ccccc1O | 75.6% (inactive) |
| O=C1/C(=C\c2ccccc2)C2OCC=C3CN4CCC56c7ccccc7N1C5C2C3CC46 (centres undefined) | 78.2% (inactive) |
| CC(C)c1oc(=O)cc2c1[C@@H](O)[C@H]1OC(=O)[C@@]3(C)C[C@@H](O)[C@@H](O)[C@@]2(C)C13 (some centres undefined) | 92.9% [at 10 µM] (inactive) |
| CCN(CC)c1nc2c(C)cccn2c(=O)c1C=C1C(=O)NC(=O)NC1=O | 93.5% (inactive) |
| O=C(N/N=C/c1c(O)n(CCc2ccccc2)c(=O)[nH]c1=O)c1ccccc1O | 95.3% (inactive) |
